Screens as filed in PubChem.
The sample as a whole holds a higher share of hits than the screen did.
Cruzain inh noDet: cruzain (T. cruzi) inhibition without detergent | P25779 | purified cruzain, Z-FR-AMC fluorescence, no detergent | Potency, µM, inactives show max response, negative = inhibition, hits mostly inhibitors | actives 2.3% (n = 200,000);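 further: plate controls were enzyme without inhibitor for no effect and buffer without enzyme for full effect; nearly all actives have a fitted effect of over 40% in size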
Target sequence (P25779 123-467 limits assumed): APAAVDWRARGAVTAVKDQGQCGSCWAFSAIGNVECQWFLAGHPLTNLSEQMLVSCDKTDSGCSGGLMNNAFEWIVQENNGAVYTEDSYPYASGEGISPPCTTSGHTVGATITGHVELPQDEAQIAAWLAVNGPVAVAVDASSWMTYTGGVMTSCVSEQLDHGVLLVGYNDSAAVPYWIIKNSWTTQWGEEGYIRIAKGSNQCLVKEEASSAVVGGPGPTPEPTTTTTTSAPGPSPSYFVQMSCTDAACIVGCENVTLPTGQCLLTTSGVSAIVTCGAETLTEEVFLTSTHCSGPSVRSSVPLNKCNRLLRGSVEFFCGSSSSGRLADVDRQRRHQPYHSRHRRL
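Purified cruzain at 1.5 nM, pre-incubated 15 min with compound at room temperature in 100 mM sodium acetate pH 5.5, 5 mM DTT, 0.00005% Triton X-100. Reaction started with 2 uM Z-FR-AMC; AMC fluorescence increase over 60 s gives rate.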
NS1 function inh: influenza NS1 inhibition. Potency, µM (doses to about 46.1 µM), for the others: at the highest dose activity, positive = more growth. AID 2326. actives 0.4% (n = 270,000); calls by dose curve; further: actives are rising curves; nearly all actives have a fitted effect of over 50% in size
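Growth recovery, yeast-based: influenza A NS1 expressed in S. cerevisiae causes slow growth, and suppressors are detected by OD600. The parent strain without NS1 is used as positive control.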
Cruzain inh Det: cruzain (T. cruzi) inhibition with detergent. P25779. purified cruzain, Z-FR-AMC fluorescence, 0.01% Triton. Potency, µM, for inactives: max response, negative = inhibition, hits mostly inhibitors. actives 0.43% (n = 200,000). AID 1478;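 further: plate controls were neutral wells for no effect and buffer without enzyme for full effect; nearly all actives have a fitted effect of over 40% in size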
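Z-FR-AMC hydrolysis (2 uM substrate) by cruzain (1.5 nM) monitored kinetically at ex 360/em 450 nm after 15 min room-temperature compound exposure; 0.01% Triton X-100, pH 5.5, 5 mM DTT.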
The depositor's hits bear a star. Unless noted, the call rests on the fitted dose curve; in most records, active means well fitted curve in the direction sought with a large enough effect; inconclusive means small, poorly fitted or top-dose-only effect, or another doubt; inactive means no such curve, though single readings can be large; an effect the other way counts as inactive or inconclusive. Potency means the concentration at half of the fitted maximal effect.

Screening NC(N)=Nc1nc(CSCC/C(N)=N\S(N)(=O)=O)cs1 returned Cruzain inh noDet 13µM* and Cruzain inh Det 25µM*.
COc1cccc(Nc2ncc3nc(CCc4ccccc4)c(=O)n(Cc4cccs4)c3n2)c1 was read as Cruzain inh noDet 4µM* and Cruzain inh Det 3%.
`COc1cc(/C=N/NC(N)=S)ccc1OCc1ccc(C)cc1` gave Cruzain inh noDet 1µM*, NS1 function inh 19% and Cruzain inh Det 2.2µM*.
Screening COc1ccccc1NS(=O)(=O)c1cc([N+](=O)[O-])ccc1N/N=C/c1sc(N2CCOCC2)nc1-c1ccccc1 returned Cruzain inh noDet 6.3µM*, NS1 function inh 7% and Cruzain inh Det -2%.
`COc1ccc(-c2cc(-c3cccs3)c(C#N)c(SCC(=O)NCc3ccccc3)n2)cc1` gave Cruzain inh noDet 7.9µM*, NS1 function inh 5% and Cruzain inh Det 4%.
For Cn1c(CCNC(=O)C(C)(C)C)nc2ccccc21 the results were Cruzain inh noDet 4%, NS1 function inh 1% and Cruzain inh Det 4%.
`CCCn1c(CN2CCN(c3ccc(OC)cc3)CC2)nc2c1c(=O)[nH]c(=O)n2C` gave Cruzain inh noDet 6% and Cruzain inh Det 0%.
Screening O=C(NCc1ccccc1Cl)c1c2c(nc3ccccc13)C(=O)N(C1CCCCC1)C2 returned Cruzain inh noDet inconclusive and Cruzain inh Det -4%.
COc1ccccc1C(=O)NC1(C(F)(F)F)C(=O)Nc2c1c(=O)[nH]c(=O)n2-c1ccc(F)cc1 (stereo not given) was read as Cruzain inh noDet -10% and Cruzain inh Det 5%.
For Cc1cc(SCc2sc(-c3ccc(C(F)(F)F)c(F)c3)nc2C)ccc1OCC(=O)O the results were Cruzain inh noDet inconclusive and Cruzain inh Det -29%.
`COc1ccc(NC(=O)c2ccccc2NC(=O)CSc2ccc(Cl)cc2)cc1` gave Cruzain inh noDet 13µM*, NS1 function inh 2% and Cruzain inh Det 9%.
CSc1nncc(/C(C)=N\Nc2cccc(C)c2)n1 was read as Cruzain inh noDet 13µM*, NS1 function inh -12% and Cruzain inh Det 2%.
Screening COc1ccc(CNC(=O)C(=O)Nc2ccc(OC)cc2OC)cc1 returned Cruzain inh noDet -11% and Cruzain inh Det -2%.
For COc1ccc2c(c1)CCc1c(C(=O)Nc3cc(C)n(Cc4ccc(Cl)cc4)n3)noc1-2 the results were Cruzain inh noDet 13µM*, NS1 function inh -1% and Cruzain inh Det -3%.
Screening COc1ccc(-c2noc(C3CC(=O)N(c4ccc5c(c4)OCCO5)C3)n2)c(OC)c1 (stereo not given) returned Cruzain inh noDet -3% and Cruzain inh Det -2%.
For Cc1ccc(O)c(C(=O)c2cc(C(=O)NCCc3ccccc3)c(=O)n(CCc3ccccc3)c2)c1 the results were Cruzain inh noDet 25µM*, NS1 function inh 20% and Cruzain inh Det -5%.
CCCCOCC1CO1 (stereo not given) was read as Cruzain inh noDet 5% and Cruzain inh Det -2%.
Cc1ccc(S(=O)(=O)c2cc3c(=O)n4ccccc4nc3n(Cc3ccco3)c2=N)cc1C was read as Cruzain inh noDet -25%, NS1 function inh -8% and Cruzain inh Det 6%.
For C/C(=C\C[Si](C)(C)C)CC[C@H](O)C1=CCCCC1=O the results were Cruzain inh noDet inconclusive and Cruzain inh Det 1%.
`Cc1cccc(-c2nc(SCCCOc3ccccc3Cl)n3[nH]c(=O)cc3n2)c1` gave Cruzain inh noDet 16µM* and Cruzain inh Det 3%.
For Cc1ccc(Cn2cc(S(=O)(=O)c3ccc(Cl)cc3)c(=O)c3cc(F)ccc32)cc1 the results were Cruzain inh noDet inconclusive, NS1 function inh -1% and Cruzain inh Det 0%.
CC(C)c1ccc(CN(Cc2ccco2)c2cnc(S(C)(=O)=O)nc2C(=O)Nc2ccccc2)cc1 was read as Cruzain inh noDet inconclusive and Cruzain inh Det -4%.
Screening COc1ccc(C(=O)N/N=C/c2ccc(OC(=O)c3cccs3)cc2)cc1 returned Cruzain inh noDet inconclusive, NS1 function inh -10% and Cruzain inh Det 0%.
Screening COc1ccc(NC(=O)c2c(C)oc3ccc(O)c(CN4CCCCCC4)c23)cc1Cl returned Cruzain inh noDet inconclusive and Cruzain inh Det -7%.
`Cc1[nH]c2ccccc2c1C(=O)COC(=O)CCS(=O)(=O)c1ccccc1Cl` gave Cruzain inh noDet -8%, NS1 function inh -16% and Cruzain inh Det -9%.
Screening Cc1ccccc1C(=O)NCC(=O)Nc1ccc(C)c(S(=O)(=O)N2CCCCCC2)c1 returned NS1 function inh -6%.
CCC(Sc1nc(-c2ccccc2F)nc2c1Cc1c(CO)cnc(C)c1O2)C(=O)Nc1cc(C)ccc1C (stereo not given) was read as Cruzain inh noDet 9% and Cruzain inh Det -1%.
For CCOc1ccc(-c2cn3c(n2)sc2cc(C(=O)NCCCN4CCCCC4)ccc23)cc1 the results were Cruzain inh noDet 4µM* and Cruzain inh Det -2%.
O=C(NCC1CCCO1)c1c[nH]c2ccc(S(=O)(=O)Nc3cccc(C(F)(F)F)c3)cc2c1=O (stereo not given) was read as Cruzain inh noDet 22% and Cruzain inh Det -12%.
`N/C(=N\N=C\c1ccnc2ccccc12)SC1CC(=O)N(c2ccc(Br)cc2)C1=O` (stereo not given) gave Cruzain inh noDet 10µM*, NS1 function inh 17% and Cruzain inh Det -20%.
COC(=O)c1cc2oc3ccccc3c2n1Cc1nc(-c2ccccc2Cl)oc1C was read as Cruzain inh noDet -13% and Cruzain inh Det 0%.
Screening Cc1cccc(N=Nc2c(N)n[nH]c2-c2ccc(Cl)cc2)c1 returned Cruzain inh noDet 25µM*, NS1 function inh 15% and Cruzain inh Det -6%.
Screening COc1ccc(/C=C2\N=C(C)N(c3ccc(C(=O)O)cc3)C2=O)cc1OC returned Cruzain inh noDet -8%, NS1 function inh -2% and Cruzain inh Det -10%.
`O=C(O)CN(CCN(CC(=O)O)CC(=O)O)CC(=O)O.[Mn]` gave Cruzain inh noDet 7%, NS1 function inh -1% and Cruzain inh Det -1%.
For COc1cc(NC(=O)O[C@@H]2C(=O)c3cc(Br)ccc3O[C@H]2c2ccc3c(c2)OCO3)cc(OC)c1OC the results were Cruzain inh noDet -22% and Cruzain inh Det 0%.
Screening CCC1(c2ccc(F)cc2)NC(=O)N(CC(=O)Nc2ccc(C(N)=O)cc2)C1=O (stereo not given) returned NS1 function inh -5%.
Screening COc1cc(C(=O)CC2(O)C(=O)N(Cc3ccccc3Cl)c3ccccc32)cc(OC)c1OC (stereo not given) returned Cruzain inh noDet inconclusive and Cruzain inh Det -9%.
`COc1ccc(NS(=O)(=O)c2ccc(O)c(C(=O)OCC(=O)NC(C)C3CC4CCC3C4)c2)cc1` (stereo not given) gave NS1 function inh 16%.
For Cc1ccc(-n2ncc3c(=O)n(CC(=O)Nc4cccc(Cl)c4)cnc32)cc1C the results were Cruzain inh noDet 16µM*, NS1 function inh 5% and Cruzain inh Det -7%.
Screening Cc1cccc(-n2c(/C=C/c3c(C)[nH]c4ccccc34)nc3ccccc3c2=O)c1 returned Cruzain inh noDet -3% and Cruzain inh Det 0%.
COc1ccc(C2=CC(c3ccc(OC)c(OC)c3)NC(=S)N2)cc1 (stereo not given) was read as Cruzain inh noDet -2%, NS1 function inh 20% and Cruzain inh Det 4%.
